Results published in PubChem BioAssay (EPA / NIEHS).
The source made the active and inactive calls. The calls were made as follows: active = hit-call score of the fitted dose curve at least 0.9, where 1 is the maximum; inactive = score below 0.9.

Key:
[1] = target: Transcription factor E2F1 (Homo sapiens) (UniProt Q01094); experiment: ATG_E2F_CIS: Attagene CIS-FACTORIAL HepG2 Assay for human E2F Transcription Factor 1 (AID 2282935); conditions: HepG2 Attagene cis-reporter, E2F reporter RNA transcripts; actives raise or lower the signal
Chain of Transcription factor E2F1 (Homo sapiens) (Q01094 whole entry, looked up): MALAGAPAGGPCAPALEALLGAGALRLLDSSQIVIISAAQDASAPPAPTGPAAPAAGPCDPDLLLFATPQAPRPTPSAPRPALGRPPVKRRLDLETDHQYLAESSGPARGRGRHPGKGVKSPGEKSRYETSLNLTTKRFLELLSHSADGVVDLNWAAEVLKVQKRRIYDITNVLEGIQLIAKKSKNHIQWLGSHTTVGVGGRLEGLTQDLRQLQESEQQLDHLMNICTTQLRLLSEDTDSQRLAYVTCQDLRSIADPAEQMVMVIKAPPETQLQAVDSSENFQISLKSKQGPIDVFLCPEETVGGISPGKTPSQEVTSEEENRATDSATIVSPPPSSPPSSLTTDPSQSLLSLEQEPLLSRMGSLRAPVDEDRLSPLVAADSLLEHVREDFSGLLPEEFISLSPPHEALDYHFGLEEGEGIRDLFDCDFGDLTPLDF
Method in brief: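 Measures reporter transcript levels via RT-PCR with capillary electrophoresis detection in HepG2 cells harboring cis-regulated reporter units; 24 h post-dose; bidirectional curve fitting with DMSO as baseline.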

[2] = ATG_E_Box_CIS: Attagene CIS-FACTORIAL HepG2 Assay for human Enhancer Box (E-box) (AID 2282936); conditions: HepG2 E-box cis-reporter transcription, actives raise or lower the signal
Method in brief: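 First, HepG2 cells receive multiple cis-regulated reporter constructs by transient transfection. Next, chemicals are applied for 24 h. Finally, reporter mRNA is quantified via RT-PCR and capillary electrophoresis, with DMSO as baseline.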

[3] = ATG_M_61_CIS: Attagene CIS-FACTORIAL HepG2 Assay for M61 Transcription Factor (Internal Marker) (AID 2282937); conditions: HepG2 Attagene CIS-FACTORIAL M61 internal marker reporter; actives raise or lower the signal
Method in brief: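 Background-control endpoint: HepG2 cells with cis-regulated reporter constructs, 24 h exposure, reporter mRNA detected via fluorescent primer extension and capillary electrophoresis; values from bidirectional fitting with DMSO baseline.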

[4] = ATG_EGR_CIS: Attagene CIS-FACTORIAL HepG2 Assay for human Early Growth Response 1 (EGR1) (AID 2282938); conditions: HepG2 Attagene CIS-FACTORIAL EGR reporter mRNA; actives raise or lower the signal
Method in brief: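 Endpoint derived by bidirectional fitting versus DMSO vehicle. Method: cis-promoter reporter units transfected into HepG2, 24 h dosing, RNA isolation, RT-PCR with 6-FAM primer extension and HpaI digestion, then capillary electrophoresis fluorescence detection.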

[5] = ATG_M_19_CIS: Attagene CIS-FACTORIAL HepG2 Assay for M19 Transcription Factor (Internal Marker) (AID 2282939); conditions: HepG2 Attagene CIS-FACTORIAL M19 internal marker reporter; actives raise or lower the signal
Method in brief: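 HepG2 cells transiently transfected with cis-regulated multiple reporter transcription units were dosed for 24 h; reporter mRNA was quantified by RT-PCR, 6-FAM primer-extension labelling, HpaI digestion and capillary electrophoresis, with bidirectional fitting against DMSO baseline.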

[6] = ATG_ERE_CIS: Attagene CIS-FACTORIAL HepG2 Assay for Estrogen Response Element (ERE) (AID 2282940); conditions: HepG2 ERE cis-reporter, Attagene RNA transcript; actives raise or lower the signal
Method in brief: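 HepG2 cells transiently transfected with cis-promoter-driven multiplexed reporter transcription units report endogenous TF activity. After 24 h compound exposure, reporter mRNA is quantified by RT-PCR with capillary electrophoresis fluorescence; bidirectional fitting versus DMSO baseline.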

[7] = ATG_Ets_CIS: Attagene CIS-FACTORIAL HepG2 Assay for human Erythroblast Transformation Specific (ETS) (AID 2282941); conditions: HepG2 ETS cis-reporter transcription, actives raise or lower the signal
Method in brief: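 HepG2 cells transiently transfected with cis-promoter reporter transcription units were dosed for 24 h; reporter mRNA was measured by RT-PCR, 6-FAM primer extension, HpaI digestion and capillary electrophoresis, with bidirectional fitting against DMSO baseline.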

[8] = target: Hepatocyte nuclear factor 3-beta (Homo sapiens) (UniProt Q9Y261); experiment: ATG_FoxA2_CIS: Attagene CIS-FACTORIAL HepG2 Assay for human Forkhead box A2 (FOXA2) (AID 2282942); conditions: HepG2 cis-reporter transcription factor activity, 24 h; actives raise or lower the signal
Chain of Hepatocyte nuclear factor 3-beta (Homo sapiens) (Q9Y261 whole entry, looked up): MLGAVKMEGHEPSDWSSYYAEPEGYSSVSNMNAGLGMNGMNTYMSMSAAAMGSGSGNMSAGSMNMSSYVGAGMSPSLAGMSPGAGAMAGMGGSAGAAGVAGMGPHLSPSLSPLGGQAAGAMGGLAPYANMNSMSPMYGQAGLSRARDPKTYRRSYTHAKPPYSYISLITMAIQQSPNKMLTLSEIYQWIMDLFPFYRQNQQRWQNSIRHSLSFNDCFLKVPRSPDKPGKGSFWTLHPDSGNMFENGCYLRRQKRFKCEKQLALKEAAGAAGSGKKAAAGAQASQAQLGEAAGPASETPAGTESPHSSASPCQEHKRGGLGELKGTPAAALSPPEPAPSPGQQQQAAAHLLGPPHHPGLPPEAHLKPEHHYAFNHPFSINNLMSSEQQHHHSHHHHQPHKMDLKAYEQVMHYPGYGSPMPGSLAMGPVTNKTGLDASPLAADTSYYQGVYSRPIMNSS
Method in brief: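 Measured: reporter mRNA induction or loss in HepG2 transiently carrying multiple cis-regulated reporter units, 24 h after dosing. Quantified by RT-PCR plus capillary electrophoresis, normalised to DMSO.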

[9] = ATG_FoxO_CIS: Attagene CIS-FACTORIAL HepG2 Assay for human Forkhead box O (FoxO) (AID 2282943); conditions: HepG2 Attagene cis-reporter, FoxO element, mRNA; actives raise or lower the signal
Method in brief: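 Read-out: fluorescence of 6-FAM-labelled reporter cDNA fragments resolved by capillary electrophoresis. Transiently transfected HepG2 cells were dosed for 24 h; activity fitted in both directions relative to DMSO controls.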

[10] = ATG_GATA_CIS: Attagene CIS-FACTORIAL HepG2 Assay for human GATA Binding Protein (AID 2282944); conditions: HepG2 GATA cis-element reporter, Attagene multiplex mRNA; actives raise or lower the signal
Method in brief: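 HepG2 cells transiently transfected with multiplexed cis-element reporter units reflecting endogenous transcription factor activity; reporter mRNA measured after 24 h dosing by RT-PCR, 6-FAM labeling, HpaI digestion and capillary electrophoresis. Bidirectional fitting versus DMSO baseline.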

Row | Compound | outcome [1] | outcome [2] | outcome [3] | outcome [4] | outcome [5] | outcome [6] | outcome [7] | outcome [8] | outcome [9] | outcome [10] | AC50 [6] | AC50 [1] | AC50 [2] | AC50 [4] | AC50 [5] | AC50 [7] | AC50 [9] | AC50 [10]
1 | C=CC(F)(F)C(F)(F)C(F)(F)C(F)(F)C(F)(F)C(F)(F)C(F)(F)C(F)(F)F | inactive | inactive | inactive | inactive | inactive | inactive | inactive | inactive | inactive | inactive | – | – | – | – | – | – | – | –
2 | CCCCCCS | inactive | inactive | inactive | inactive | inactive | inactive | inactive | inactive | inactive | inactive | – | – | – | – | – | – | – | –
3 | CCCCCCCCC(F)(F)C(F)(F)C(F)(F)C(F)(F)C(F)(F)C(F)(F)F | inactive | inactive | inactive | inactive | inactive | inactive | inactive | inactive | inactive | inactive | – | – | – | – | – | – | – | –
4 | O=C(O)C(F)(F)C(F)(F)C(F)(F)C(F)(F)C(F)(F)C(F)(F)C(F)(F)C(F)(F)C(F)(F)C(F)(F)C(F)(F)C(F)(F)C(F)(F)F | inactive | inactive | inactive | inactive | inactive | inactive | inactive | inactive | inactive | inactive | – | – | – | – | – | – | – | –
5 | CC(C)OC(=O)c1ccccc1C(=O)OC(C)C | inactive | inactive | inactive | inactive | inactive | – | inactive | inactive | inactive | inactive | 27.7 µM (active) | – | – | – | – | – | – | –
6 | O=C(C=Cc1ccccc1)OCC=Cc1ccccc1 | inactive | inactive | inactive | inactive | inactive | inactive | inactive | inactive | inactive | inactive | – | – | – | – | – | – | – | –
7 | COC(=O)CCC(F)(F)C(F)(F)C(F)(F)C(F)(F)F | inactive | inactive | inactive | inactive | inactive | – | inactive | inactive | inactive | inactive | 6.98 µM (active) | – | – | – | – | – | – | –
8 | C(=C(c1ccccc1)c1ccccc1)c1ccccc1 | inactive | inactive | inactive | inactive | inactive | – | inactive | inactive | inactive | inactive | 0.0294 µM (active) | – | – | – | – | – | – | –
9 | CCC(=O)OCCc1ccccc1 | inactive | inactive | inactive | inactive | inactive | inactive | inactive | inactive | inactive | inactive | – | – | – | – | – | – | – | –
10 | Nc1ccc(Oc2cccc(Oc3ccc(N)cc3)c2)cc1 | – | – | inactive | – | – | inactive | – | inactive | – | – | – | 33.4 µM (active) | 179 µM (active) | 26.2 µM (active) | 51.5 µM (active) | 112 µM (active) | 163 µM (active) | 135 µM (active)
11 | O=C(O)C(F)(F)C(F)(F)C(F)F | inactive | inactive | inactive | inactive | inactive | inactive | inactive | inactive | inactive | inactive | – | – | – | – | – | – | – | –
12 | c1ccc(-c2ccccc2-c2ccccc2)cc1 | inactive | inactive | inactive | inactive | inactive | – | inactive | inactive | inactive | inactive | 3.47 µM (active) | – | – | – | – | – | – | –
13 | CC(CCl)OP(=O)(OC(C)CCl)OC(C)CCl (stereo not given) | inactive | inactive | inactive | inactive | inactive | inactive | inactive | inactive | inactive | inactive | – | – | – | – | – | – | – | –
14 | N=C(N)C(F)(F)C(F)(F)C(F)(F)C(F)(F)C(F)(F)C(F)(F)C(F)(F)F | – | – | inactive | inactive | inactive | – | inactive | inactive | inactive | – | 38.6 µM (active) | 199 µM (active) | 68.5 µM (active) | – | – | – | – | 243 µM (active)
15 | CCCCCCCCCCCCCCCC[N+](C)(C)Cc1ccccc1 | inactive | – | inactive | inactive | inactive | inactive | inactive | inactive | inactive | inactive | – | – | 47.1 µM (active) | – | – | – | – | –
16 | Oc1ccc(Nc2ccccc2)cc1 | inactive | – | inactive | inactive | inactive | – | inactive | inactive | inactive | inactive | 8.42 µM (active) | – | 100 µM (active) | – | – | – | – | –
17 | O=C(O)C(F)(F)C(F)(F)C(F)(F)C(F)(F)C(F)(F)C(F)(F)C(F)(F)C(F)(F)C(F)(F)C(F)(F)C(F)(F)C(F)(F)F | inactive | inactive | inactive | inactive | inactive | inactive | inactive | inactive | inactive | inactive | – | – | – | – | – | – | – | –
18 | O=P(O)(O)OCCC(F)(F)C(F)(F)C(F)(F)C(F)(F)C(F)(F)C(F)(F)F | inactive | inactive | inactive | inactive | inactive | – | inactive | inactive | inactive | inactive | 18.3 µM (active) | – | – | – | – | – | – | –
19 | C=C(C)C(=O)OCCC(F)(F)C(F)(F)C(F)(F)C(F)(F)C(F)(C(F)(F)F)C(F)(F)F | inactive | inactive | inactive | inactive | inactive | – | inactive | inactive | inactive | inactive | 13.8 µM (active) | – | – | – | – | – | – | –
20 | CCN(CC)c1ccc2c(C)cc(=O)oc2c1 | inactive | inactive | inactive | inactive | inactive | inactive | inactive | inactive | inactive | inactive | – | – | – | – | – | – | – | –
21 | CCCCCCOC(=O)c1ccccc1O | inactive | inactive | inactive | inactive | inactive | – | inactive | inactive | inactive | inactive | 31.4 µM (active) | – | – | – | – | – | – | –
